A selection: hits, their analogues and other compounds. The true share with any hit is near 19%.
DT40 TDP1 no CPT: qHTS for Inhibitors of human tyrosyl-DNA phosphodiesterase 1 (TDP1): qHTS in cells in absence of CPT; DT40 Tdp1-/- hTDP1 cells, no CPT, ATP luminescence, 48 h; Potency, µM (top dose mostly 46.2 µM), most hits filed as inhibitors; hit rate 15% among 420,000; note: nearly all actives have a fitted effect of over 55% in size
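Seeded 400 DT40-hTDP1 cells/well (vehicle DMSO, no 20 nM CPT); pinned compounds; ≥48 hr at 37 °C; CellTiter-Glo luminescence as viability measure.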
DT40 TDP1 CPT: growth inhibition of DT40 Tdp1-/-;hTDP1 cells with camptothecin (screen for TDP1 inhibitors). Potency, µM (top dose mostly 46.2 µM), actives largely listed as inhibitors. chicken DT40 Tdp1-/-;hTDP1 cells + 20 nM CPT, ATP luminescence, 48 h. hit rate 12% among 420,000. AID 686979; note: nearly all actives have a fitted effect of over 55% in size
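Chicken DT40 Tdp1-/- cells complemented with human TDP1, 400 cells/well, exposed to compounds plus 20 nM camptothecin for at least 48 h at 37 C; viability read as ATP content by CellTiter-Glo luminescence.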
HepG2 viability: HepG2 cytotoxicity, counter-screen for TGF-b inhibitors; HepG2 CAGA-GFP viability, ATP luminescence, 18 h; Potency, µM (highest dose often 46.1 µM), usual class: cytotoxic; hit rate 0.76% among 410,000
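CellTiter-Glo luminescence gave cytotoxicity after 18 hours at 37 degrees C. The cells were HepG2 CAGA-GFP in 1% FBS DMEM, stimulated with 500 pg/mL TGF-beta after compound addition. %Activity was normalised to no-cell wells (complete cell-killing) and DMSO (no toxicity), and curves were fitted and classified.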
TGFb SMAD3 inh: blocks TGF-b signaling. HepG2 CAGA-GFP TGF-b/SMAD3 reporter, GFP fluorescence, 18 h; TGF-beta stimulated, 500 pg/mL final. Potency, µM (titrated, usually from 46.1 µM), usual class: inhibitors. hit rate 1.2% among 410,000. AID 588855; note: nearly all actives have a fitted effect of over 65% in size
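HEPG2 CAGA-GFP reporter cells (1000/well, DMEM with 1% FBS) received compounds, then recombinant TGF-beta at 500 pg/mL final for 18 hours at 37 degrees C. Per-cell GFP summed per well was normalised to unstimulated and stimulated DMSO controls before curve fitting.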
ASM inhibitor: human S-ASM enzyme inhibition. P17405. placental ASM, HMU-PC fluorogenic substrate, 60 min. hit rate 0.006% among 340,000. Potency, µM (highest dose often 57.5 µM), usual class: inhibitors
Target sequence (P17405 47-631 limits assumed): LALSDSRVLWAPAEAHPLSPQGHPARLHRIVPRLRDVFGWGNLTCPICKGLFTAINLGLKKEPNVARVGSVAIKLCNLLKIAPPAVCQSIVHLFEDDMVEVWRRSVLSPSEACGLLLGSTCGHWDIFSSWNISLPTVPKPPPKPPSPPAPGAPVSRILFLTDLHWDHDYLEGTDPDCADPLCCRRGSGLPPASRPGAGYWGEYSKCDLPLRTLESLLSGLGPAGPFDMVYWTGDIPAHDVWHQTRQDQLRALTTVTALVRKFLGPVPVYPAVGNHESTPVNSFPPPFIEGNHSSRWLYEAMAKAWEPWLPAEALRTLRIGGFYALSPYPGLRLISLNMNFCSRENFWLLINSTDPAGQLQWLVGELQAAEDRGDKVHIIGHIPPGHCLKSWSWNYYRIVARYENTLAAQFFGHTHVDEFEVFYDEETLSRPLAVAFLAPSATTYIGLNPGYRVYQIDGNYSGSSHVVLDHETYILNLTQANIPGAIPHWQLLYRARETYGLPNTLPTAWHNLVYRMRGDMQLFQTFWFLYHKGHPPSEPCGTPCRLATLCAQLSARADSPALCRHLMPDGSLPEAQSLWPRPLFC
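Steps: dispense placental human ASM, pin compound, wait 10 min at room temperature, add HMU-PC0 substrate at 9 uM final, incubate 60 min at 37 °C, add stop solution raising pH to 10, read fluorescence.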
IL-1B inflam inh: blocks inflammasome-driven IL-1 beta release. AID 743279. THP-1 LPS/ATP IL-1B secretion, AlphaLISA, 16 h; active compounds read low. activity change, % at 57.5 µM. hit rate 4.7% among 360,000; in the data active = activity change below about -50%; inconclusive = mostly about -30% to -49%
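THP-1 cells pretreated 1 hr with compounds (up to 57.5 uM final), then stimulated with LPS (250 ng/mL final) plus ATP (1.25 mM final); secreted IL-1B measured by AlphaLISA after 16 hr, decreased signal indicating inhibition.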
A number is an active result; 0 = inactive; ? = inconclusive; - = no result given; ! = repeats disagree; [ ] = remark or other dose. Unless noted, calls come from the whole dose curve; as a rule, active = well fitted curve in the direction sought with a large enough effect; inconclusive = small, poorly fitted or top-dose-only effect, or another doubt; inactive = no such curve, though single readings can be large; an effect the other way counts as inactive or inconclusive.

SMILES	DT40 TDP1 no CPT	DT40 TDP1 CPT	HepG2 viability	TGFb SMAD3 inh	ASM inhibitor	IL-1B inflam inh
COc1ccccc1NC(C)C(=O)Nc1ccc(C(C)=O)cc1 (stereo unspecified)	21µM	?	0	0	0	0
CCOC(=O)C1CCCN(S(=O)(=O)c2ccc3c(c2)CC(C)N3C(=O)C2CC2)C1 (stereo unspecified)	0	18µM	0	0	0	0
S=C(NCCCN1CCOCC1)N1CCN(c2nc(-c3ccccc3)cs2)CC1	23µM	?	0	0	0	-87
O=C(CN(c1cccc(C(F)(F)F)c1)S(=O)(=O)c1ccc(Cl)c([N+](=O)[O-])c1)NCc1ccccc1Cl	16µM	16µM	0	?	-	-100
Cn1nc([N+](=O)[O-])c(C(C#N)c2ccccn2)c(Cl)c1=O (stereo unspecified)	3.66µM	5.17µM	12.6µM	?	0	-102.0
Fc1ccc2[nH]c3c(Cl)ncnc3c2c1	0	0	0	0	0	-96
C=CCn1c(SCC(=O)Nc2cc(C)on2)nc2sc(C)c(C)c2c1=O	6.5µM	?	0	0	0	0
Cc1c(C(=O)NCc2ccccc2)sc2nc[nH]c(=O)c12	0	0	0	0	-	-
COc1c(S(=O)(=O)NCCCN2CCOCC2)ccc(Cl)c1Cl	0	0	0	0	0	0
CCCN(CC(=O)Nc1cccc(Br)c1)CC(=O)Nc1ccc(F)c(F)c1F	?	?	0	0	?	-92
COc1ccc(C(=O)O)cc1S(=O)(=O)NCc1ccncc1	0	0	0	0	0	0
CCCN(CC(=O)Nc1ccccc1C)C(=O)c1ccc(=O)n(Cc2ccccc2)n1	0	0	0	0	0	-87
COCCNC(=O)C1CCCN(C(=O)c2ccc(OC)c(F)c2)CC1 (stereo unspecified)	0	0	0	0	-	0
Cc1cc(=O)[nH]c(SCC(=O)c2ccc(F)c(C)c2)n1	?	0	0	0	0	0
CCN1CCN(CCNC(=O)c2ccc3c(c2)N(Cc2cccc(Cl)c2)C(=O)c2ccccc2S3=O)CC1 (stereo unspecified)	0	0	0	0	0	-55
Cc1cc(C)c2c(c1C)C(=O)CCC2	0	0	0	0	0	0
CC(=O)c1ccc(OCC(O)CN2CCc3ccccc3C2)cc1 (stereo unspecified)	?	0	0	0	0[11.5 µM]	0
O=C(NCCS(=O)(=O)N1CCN(c2ccc(F)cc2)CC1)c1cccc(C(F)(F)F)c1	18.4µM	?	0	0	-	-
Cc1cccc(-n2c(C)cc(/C=N/n3cnnc3)c2C)c1	?	23µM	0	0	0	0
CCOc1ccc(-c2cc(CCCC(=O)NCCc3ccc(Cl)cc3)no2)cc1	0	?	0	0	-	-
Cc1ccc(Cl)cc1N1CCN(c2cccc[n+]2C)CC1	26µM	?	0	0	0	0
COc1cccc(/C=N/NC(N)=S)c1OS(=O)(=O)c1ccccc1	0	?	0	0	0	0
COc1ccccc1-c1nc(C#N)c(N2CCC(Cc3ccccc3)CC2)o1	18.4µM	?	0	?	0	0
CCn1c(CNC(=O)c2ccc(OC)cc2)nnc1SCC(=O)Nc1cccc(C)c1	0	0	0	0	-	-
CCCN(CCC)C(=O)c1cc(-c2ccc3c(c2)OCO3)nc2ccccc12	15µM	15µM	0	0	0	0
SMILES	DT40 TDP1 no CPT	DT40 TDP1 CPT	HepG2 viability	TGFb SMAD3 inh	ASM inhibitor	IL-1B inflam inh
COc1cccc(-c2cc3c(c(OC)c2)OCCN(S(=O)(=O)c2ccccc2OC(F)(F)F)C3)n1	0	0[9.04 µM]	-	-	-	-
CCCCNc1nnc(SCC(=O)N2CCN(S(=O)(=O)c3ccc4ccccc4c3)CC2)s1	23µM	?	0	0	0	-54
Cc1ccsc1/C=N/N=C/c1sccc1C	?	0	0	0	0	0
Cc1cc(F)ccc1C(O)c1ncc(-c2cccc(OCc3ccccc3)c2)[nH]1 (stereo unspecified)	16.4µM	?	0	?	-	0
Cc1ccc(NC(=O)CN(C)C(=O)c2cccc(S(=O)(=O)NCc3cccs3)c2)cc1	0	0	0	0	0	0
COc1cc2nc(CCc3nc4cc(OC)c(OC)cc4[nH]3)[nH]c2cc1OC	2µM	5.62µM	0	0	-	-
O=C(Nc1ccc(F)cc1)/C(Cl)=C/c1ccccc1	?	0	0	0	0	0
N#Cc1cccc(NC(=O)Cn2cnc(S(=O)(=O)N3CCCC3)c2)c1	0	0	0	0	0	0
CN(C)C(CNC(=O)c1cc(S(=O)(=O)N(C)c2ccccc2)ccc1Cl)c1ccccc1 (stereo unspecified)	6.5µM	5.8µM	0	0	0	0
CCNC(=O)c1ccc(CSc2nc3ccccc3s2)cc1	?	?	0	0	0	0
CN(C)c1ccnc2sc(C(=O)c3ccc(Br)cc3)c(N)c12	0	0	0	0	0	?
CN1C(=O)CSc2ccc(NC(=O)N3CCN(c4ccccn4)CC3)cc21	?	?	0	0	0	0
O=C(Nc1ccc2c(c1)OCCO2)C(c1ccccc1)n1c(=O)c(-c2ccco2)nc2ccccc21 (stereo unspecified)	?	4.1µM	-	-	-	0
NC(=O)OCC(O)COc1ccc(Cl)cc1 (stereo unspecified)	0	0	0	0	0	0
CC1CCN(S(=O)(=O)c2ccc3c(c2)CC(C)N3C(=O)C2CCC2)CC1 (stereo unspecified)	16µM	21µM	0	?	0	0
O=C(NCc1ccccc1)c1cc2ccc3cccnc3c2[nH]1	?	?	0	0	-	-
CC(=O)Nc1ccc(NC2=CC(=O)c3ccccc3C2=O)cc1	0	0	0	?	0	0
COc1ccc(NC(=O)c2cccn2-c2nnc(N3CCCCC3)s2)c(OC)c1	?	?	0	0	-	-
Cc1cc(NC(=O)NC(=O)c2ccccc2NC(=O)C(C)N)ccc1Oc1ncc(Br)cn1 (stereo unspecified)	0.581µM	0.651µM	0	?	0	0
COc1ccc(CCNc2oc(COc3cccc(C)c3)nc2C#N)cc1OC	23µM	?	0	?	-	-
CCNC1CCC(Nc2ccnc3cc(Cl)ccc23)CC1 (stereo unspecified)	9.2µM	18.4µM	0	0	0	-97.6
Cc1ccc(NC(=O)N2CCC(NC(=O)c3ccccc3C)CC2)cc1	0	0	0	0	0	0
O=S(=O)(c1ccc(F)cc1)N1CCN(C(=S)NC2CC2)CC1	?	0	0	0	0	0
